Source: PubChem BioAssay (several laboratories)
Shown are actives, neighbours in structure and some others; about 3.2% of the full set was active somewhere.
A3G deaminase: APOBEC3G DNA deaminase inhibitors, primary screen, biochemical, fluorescence, single-stranded DNA substrate, uHTS. inhibition, % at 20 µM. 330,000 compounds, 0.28% hits. AID 493012, 2011. recombinant A3G, ssDNA deamination FAM/TAMRA fluorescence;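 active = inhibition of at least 40% at 20 µM, with no more than 30% in the related APOBEC3A deaminase screen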;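 also: plate controls were DMSO wells with A3G for no effect and wells lacking A3G enzyme for full effect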
NTR1 agonist: agonists of human NTR1, primary screen, imaging, U2OS cells, beta-arrestin-GFP, high content. activation, % at 20 µM. NTR1-U2OS beta-arrestin-GFP spot imaging, agonist mode. 330,000 compounds, 0.17% hits;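 active = activation at or above 40% of the spot to cytoplasm intensity ratio, with at least 20 cells analyzed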;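 also: 0% = DMSO without peptide and 100% = 100 nM NTR1 peptide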
APOBEC3A inh: APOBEC3A ssDNA deaminase inhibitors, primary screen, selectivity assay for APOBEC3G inhibitor project, biochemical, FAM/TAMRA oligo cleavage fluorescence. 330,000 compounds, 0.41% hits. inhibition, % at 20 µM. recombinant A3A, FAM/TAMRA ssDNA deamination fluorescence. DNA dC->dU-editing enzyme APOBEC-3A (Homo sapiens), P31941. AID 493011, 2011;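 active = at least 40% inhibition at 20 µM here, with at most 30% in a related deaminase screen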;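 also: plate controls were A3A with DMSO for no effect and wells lacking A3A enzyme for full effect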
AHR act: AHR activators, primary screen, cell-based, luminescence, luciferase reporter, human | AHR-responsive luciferase reporter cells | 320,000 compounds, 2.5% hits | Aryl hydrocarbon receptor (Homo sapiens), P35869 | activation, % at 5 µM; in the data active = activation above about 47%;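 also: 0% = vehicle wells and 100% = reference agonist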
Target sequence (P35869 whole entry, looked up): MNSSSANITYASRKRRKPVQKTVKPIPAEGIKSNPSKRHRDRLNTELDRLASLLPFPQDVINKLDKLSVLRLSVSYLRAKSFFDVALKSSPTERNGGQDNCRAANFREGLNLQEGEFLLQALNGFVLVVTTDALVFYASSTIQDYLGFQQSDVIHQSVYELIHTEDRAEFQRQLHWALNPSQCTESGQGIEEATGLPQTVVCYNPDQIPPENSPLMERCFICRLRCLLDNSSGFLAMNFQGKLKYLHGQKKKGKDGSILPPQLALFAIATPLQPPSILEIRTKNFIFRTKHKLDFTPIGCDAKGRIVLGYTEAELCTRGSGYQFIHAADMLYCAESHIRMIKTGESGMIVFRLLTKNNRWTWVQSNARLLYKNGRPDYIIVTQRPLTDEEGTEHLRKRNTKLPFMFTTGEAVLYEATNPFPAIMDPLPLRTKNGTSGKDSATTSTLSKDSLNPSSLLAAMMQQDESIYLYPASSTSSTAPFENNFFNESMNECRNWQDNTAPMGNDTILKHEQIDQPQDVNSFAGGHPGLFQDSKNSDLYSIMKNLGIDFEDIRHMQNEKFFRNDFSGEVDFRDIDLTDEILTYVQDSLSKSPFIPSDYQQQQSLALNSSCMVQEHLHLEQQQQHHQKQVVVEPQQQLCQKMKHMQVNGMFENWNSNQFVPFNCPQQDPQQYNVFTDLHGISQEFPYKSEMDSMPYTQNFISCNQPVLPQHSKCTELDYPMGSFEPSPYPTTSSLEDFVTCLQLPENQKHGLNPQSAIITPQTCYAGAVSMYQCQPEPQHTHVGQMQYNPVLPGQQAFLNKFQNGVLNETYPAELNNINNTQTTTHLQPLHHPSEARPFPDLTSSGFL
APOBEC3G confirm: APOBEC3G deaminase inhibitor retest, confirmation, biochemical, fluorescence, single-stranded DNA substrate, single concentration. shares compounds with A3G deaminase. recombinant A3G ssDNA deaminase, UDG/FAM-TAMRA fluorescence. inhibition, % at 20 µM. 890 compounds, 72% hits;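 active = inhibition reaching a set limit in any replicate at 20 µM, the limit being 80% of the first screen's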
UDG A3G counter: E. coli UDG inhibitors, confirmation, counter-screen for APOBEC3G inhibitor project, biochemical, single concentration, fluorescence, FAM/TAMRA oligo; shares compounds with A3G deaminase; UDG counterscreen; inhibition, % at 20 µM; 710 tested, under 10 active;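 active = compounds giving 40% or more inhibition at 20 µM in any one of the three replicates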;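 also: plate controls were DMSO wells with UDG and oligo for no effect and DMSO wells lacking both for full effect; inhibitors lower the FAM signal released by uracil excision and alkaline cleavage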
Numbers without * were called inactive.

`Cc1nnsc1C(=O)NNc1ccc(C(C)(C)C)cc1` gave A3G deaminase 52.6*, NTR1 agonist 0.2, APOBEC3A inh -0.6, AHR act 18.4, APOBEC3G confirm 17.8 and UDG A3G counter -1.7.
`Cc1nnsc1C(=O)NNc1ccc(C(C)C)cc1` gave A3G deaminase -10.1, NTR1 agonist -1.0, APOBEC3A inh -2.6 and AHR act 24.1.
For O=C(Cc1ncon1)Nc1ccc(F)c(F)c1F the results were A3G deaminase 66.2*, NTR1 agonist -0.2, APOBEC3A inh 0.0, AHR act 3.5 and APOBEC3G confirm 4.5.
Screening Cc1cc(-c2ccco2)c(C#N)c2nc3ccccc3n12 returned A3G deaminase 53.1*, NTR1 agonist 3.8, APOBEC3A inh 19.9, AHR act -10.9 and APOBEC3G confirm 47.3*.
For COc1ccc(S(=O)(=O)n2nc(OC(=O)c3cccs3)cc2N)cc1 the results were A3G deaminase 53.8*, NTR1 agonist 0.6, APOBEC3A inh 6.5, AHR act 1.4 and APOBEC3G confirm 4.8.
Screening CCNC(=O)N(C)C[C@H]1N[C@@](CC)(C(=O)OC)[C@H]2C(=O)N(Cc3ccccc3)C(=O)[C@@H]12 returned A3G deaminase -7.1, NTR1 agonist 1.3, APOBEC3A inh -2.2 and AHR act -0.2.
For NCC(O)CN(c1ccccc1)c1ccccc1 (configuration not stated) the results were A3G deaminase -4.5, NTR1 agonist -0.3, APOBEC3A inh -4.1 and AHR act 0.2.
`Cc1nn(Cc2ccc(C(=O)O)o2)c(C)c1[N+](=O)[O-]` gave A3G deaminase 54.4*, NTR1 agonist 0.2, APOBEC3A inh -1.3, AHR act -0.8, APOBEC3G confirm 6.9 and UDG A3G counter -1.1.
`COCCCN(CCCN)Cc1ccco1` gave A3G deaminase 71.1*, NTR1 agonist 3.9, APOBEC3A inh -1.5, AHR act -0.7, APOBEC3G confirm 19.9 and UDG A3G counter 4.2.
O=C(N/N=C/c1ccc([N+](=O)[O-])o1)c1cc(-c2ccncc2)nc2ccccc12 was read as A3G deaminase 6.8, NTR1 agonist 2.1, APOBEC3A inh 20.6 and AHR act 14.2.
`Cc1ccc(S(=O)(=O)Nc2ccc(Br)cc2C(NCC(=O)O)c2ccccc2)cc1` (configuration not stated) gave A3G deaminase -11.5, NTR1 agonist 3.5, APOBEC3A inh -1.5 and AHR act -0.3.
For S=c1[nH]nc(-c2cccnc2)n1/N=C/C=C/c1ccccc1 the results were A3G deaminase 41.7*, NTR1 agonist -0.2, APOBEC3A inh -5.1, AHR act 3.9, APOBEC3G confirm 75.4* and UDG A3G counter -2.1.
CC(C)(C)c1cc(C(=S)N2CCN(CCO)CC2)cc(C(C)(C)C)c1O was read as A3G deaminase 61.0*, NTR1 agonist 0.0, APOBEC3A inh 2.8, AHR act 0.0, APOBEC3G confirm 55.8* and UDG A3G counter -4.5.
Screening CCC(C)c1ccccc1NC(=O)C(C)OC(=O)CN1C(=O)NC(C)(C)C1=O (configuration not stated) returned A3G deaminase -11.6, NTR1 agonist -0.2, APOBEC3A inh 0.1 and AHR act -1.6.
Screening CCOc1ccccc1C(=O)N/N=C/c1coc2ccc(Cl)cc2c1=O returned A3G deaminase -8.1, NTR1 agonist 5.2 and APOBEC3A inh -2.7.
O=C(N/N=C/c1ccc(Br)o1)c1cccnc1 was read as A3G deaminase -6.6, NTR1 agonist -0.6, APOBEC3A inh -2.1 and AHR act 15.3.
Screening Cc1ccc(C)c(N(CC(=O)NN=C2CCN(C)CC2)S(=O)(=O)c2ccccc2)c1 returned A3G deaminase 51.1*, NTR1 agonist 1.0, APOBEC3A inh -0.9, AHR act 1.8, APOBEC3G confirm -0.8 and UDG A3G counter 5.1.
For CNS(=O)(=O)c1cc(NC(=O)c2cnc(SC)n2-c2ccccc2)ccc1C the results were A3G deaminase -8.0, NTR1 agonist 3.7, APOBEC3A inh -2.5 and AHR act -1.4.
COc1ccccc1NNC(=O)C(O)(c1ccccc1)c1ccccc1 was read as A3G deaminase 55.6*, NTR1 agonist 0.1, APOBEC3A inh 0.6, AHR act 8.8 and APOBEC3G confirm -1.8.
For CC(C)C(=O)NC(c1cccs1)c1cc([N+](=O)[O-])c2cccnc2c1O (configuration not stated) the results were A3G deaminase 53.6*, NTR1 agonist 1.1, APOBEC3A inh 2.1, AHR act 1.9, APOBEC3G confirm 12.8* and UDG A3G counter -1.2.
CCCn1c(=O)[nH]c(=O)c2c1nc(-c1cccs1)n2CCOC was read as A3G deaminase -1.2, NTR1 agonist 0.7, APOBEC3A inh -0.2 and AHR act 2.2.
O=c1c2ccccc2sn1-c1ccc(F)cc1 was read as A3G deaminase 85.8*, NTR1 agonist -2.6, APOBEC3A inh 1.1, AHR act 13.1, APOBEC3G confirm 79.8* and UDG A3G counter -2.3.
O=C(NCC(O)c1ccc2ccccc2c1)c1c(F)cccc1F (configuration not stated) was read as A3G deaminase -5.2, NTR1 agonist -0.3, APOBEC3A inh -1.5 and AHR act 0.8.
`CCN(CC)C(=O)CSc1ncnc2c(-c3cccs3)nsc12` gave A3G deaminase 54.0*, NTR1 agonist -1.6, APOBEC3A inh 26.4, AHR act 35.0, APOBEC3G confirm 44.9* and UDG A3G counter -2.7.
`CC(=O)/C(=N/Nc1cccc(C)c1)N1CCOCC1` gave A3G deaminase 45.4*, NTR1 agonist -1.2, APOBEC3A inh -3.2, AHR act 8.8, APOBEC3G confirm 3.1 and UDG A3G counter -3.3.
`N#C/C(=C\c1ccc(O)c(O)c1)C(=O)Nc1cccc2ncccc12` gave A3G deaminase 51.8*, NTR1 agonist -0.9, APOBEC3A inh 8.5, AHR act 7.3, APOBEC3G confirm 58.8* and UDG A3G counter -1.9.
Screening Cc1ccc(C(=O)Nc2sc(C)c(C)c2C(=O)c2ccccc2)cc1 returned A3G deaminase 40.3*, NTR1 agonist 7.1, APOBEC3A inh 3.0, AHR act -6.0, APOBEC3G confirm 29.4* and UDG A3G counter -2.6.
Screening CCOC(=O)c1c(C)[nH]c(C(=O)OCc2ccccc2)c1C returned A3G deaminase 15.3, NTR1 agonist 4.0, APOBEC3A inh 4.8 and AHR act 3.3.
